Reference: PubChem BioAssay AID588591 (National Center for Advancing Translational Sciences (NCATS), 2011)
Values joined by “and” are separate entries in the source; they are usually repeats but may differ in a detail not shown here. Equal entries are not always repeated. In all, about 390,000 compounds went through this assay and about 4,700 (1.2%) were called active. Inconclusive results (about 4%) are left out. The call rests on the fitted dose curve; in most records, active means well fitted inhibition curve with a large enough effect; inconclusive means small, poorly fitted or top-dose-only effect, or another doubt; inactive means no such curve, though single readings can be large or run the other way. Many of the other results were omitted from the sample, so actives are more common in it than they were. The source holds several records for some structures; these can differ, active in one and inactive in another.

Each compound was assayed against DNA polymerase eta (Homo sapiens) (UniProt Q9Y253) (assay: qHTS for Inhibitors of Polymerase Eta). Details: recombinant Pol eta, fluorescent DNA replication assay; series mostly up to 114 µM; activity change, negative = inhibition: at the top concentration.
DNA polymerase eta (Homo sapiens), sequence (Q9Y253 whole entry, looked up): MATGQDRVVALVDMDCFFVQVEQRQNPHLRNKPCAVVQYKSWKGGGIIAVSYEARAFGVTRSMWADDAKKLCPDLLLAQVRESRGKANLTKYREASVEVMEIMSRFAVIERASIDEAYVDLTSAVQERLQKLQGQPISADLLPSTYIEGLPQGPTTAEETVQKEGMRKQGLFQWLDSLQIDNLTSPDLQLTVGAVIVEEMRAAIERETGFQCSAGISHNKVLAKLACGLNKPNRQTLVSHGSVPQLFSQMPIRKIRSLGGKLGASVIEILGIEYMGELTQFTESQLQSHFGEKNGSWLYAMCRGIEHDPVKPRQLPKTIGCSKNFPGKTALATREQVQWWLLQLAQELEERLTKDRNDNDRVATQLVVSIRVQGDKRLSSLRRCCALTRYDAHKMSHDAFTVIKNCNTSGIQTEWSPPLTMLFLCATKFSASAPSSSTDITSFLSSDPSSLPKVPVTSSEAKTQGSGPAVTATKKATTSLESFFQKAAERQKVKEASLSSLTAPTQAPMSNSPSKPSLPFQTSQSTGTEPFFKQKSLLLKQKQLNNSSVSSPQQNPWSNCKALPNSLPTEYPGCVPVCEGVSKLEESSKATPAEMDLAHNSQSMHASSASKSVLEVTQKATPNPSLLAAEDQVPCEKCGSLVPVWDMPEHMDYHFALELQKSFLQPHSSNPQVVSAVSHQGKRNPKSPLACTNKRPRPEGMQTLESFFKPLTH
Procedure, shortened: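 Pol eta (10 nM) was preincubated with compounds for 15 min at room temperature, after which fluorescent replication substrate (50 nM final) was added to start the reaction. Fluorescence was read kinetically at 0 and 10 min.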
On the % scale 0 is the no-effect control and ±100 the full control effect; potency means the concentration at half of the fitted maximal effect.

SMILES | activity change, negative = inhibition | Potency
ON=C1/C(=N\O)CC2(C/C1=N/O)OCCO2 | – | 56.2 µM (active)
Cc1cccc(N2CCN(C(=O)CCSCc3ccccc3F)CC2)c1C | -12.4% (inactive) | –
COc1ccc(S(=O)(=O)NCCSc2nnnn2-c2ccccc2)cc1 | -11% (inactive) | –
Cc1nc2c(C(=O)NCc3ccc4c(c3)OCO4)c[nH]n2c(=O)c1Cc1ccccc1F | – | 89.1 µM (active)
CC(c1nnc(SCC(=O)Nc2sccc2C#N)n1-c1ccc(Cl)cc1)N(C)C (configuration not stated) | 8.96% (inactive) | –
CCCCN(CC)CCCNC(=O)Cn1ncc2c([nH]c3ccc(C)cc32)c1=O | -18.6% (inactive) | –
CCc1ccc(-n2nc(C)c3c(C)cc(=O)n(CC(=O)Nc4ccc(F)cc4C)c32)cc1 | 4.22% (inactive) | –
O=C(CCc1nc(CN2CCN(S(=O)(=O)c3ccc(Cl)cc3)CC2)no1)N1CCCCC1 | -14.5% (inactive) | –
CCCCOc1ccc(CNC(=O)c2ccc3c(c2)N(C)C(=O)C2CCCCN32)cc1 (configuration not stated) | -10% (inactive) | –
O=C(CC1Oc2ccc(Cl)cc2NC1=O)NCc1ccccc1 (configuration not stated) | 8.21% (inactive) | –
O=C(O)CCc1cccnc1 | -2.96% (inactive) | –
CO/N=C(\C(=O)N[C@@H]1C(=O)N2C(C(=O)O)=C(COC(C)=O)CS[C@H]12)c1csc(N)n1 (stereo in doubt) | – | inactive and 20 µM (active) and 28.2 µM (active)
Cc1ccccc1NC(=O)Cn1c(=O)n(CC2CCC(C(=O)NCCc3ccccc3)CC2)c(=O)c2ccccc21 (configuration not stated) | -0.383% (inactive) | –
CCSc1nnc(NC(=O)c2cc(=O)c3cc(C)c(C)cc3o2)s1 | -14.5% (inactive) | –
CC(C)(C)c1ccc(C(=O)NCC(c2ccco2)S(=O)(=O)c2ccc(F)cc2)cc1 (configuration not stated) | -19.1% (inactive) | –
O=C(Nc1ccc(C(=O)OCc2cc(=O)n3nc(C4CC4)sc3n2)cc1)c1ccc(F)cc1 | 3.99% (inactive) | –
COC(=O)c1ccccc1NS(=O)(=O)c1ccc2c(c1)CCCN2C(C)=O | -2.99% (inactive) | –
CCOC(=O)c1ccc(NC(=O)Cn2c(=O)cc(C)c3c(C)nn(-c4cccc(F)c4)c32)cc1 | -12% (inactive) | –
COCCCNc1nc2c(-c3cccc(C(F)(F)F)c3)nnn2c2ccccc12 | -9.1% (inactive) | –

SMILES | activity change, negative = inhibition | Potency
COC(=O)c1ccccc1NC(=O)C(Cc1ccccc1)N1Cc2ccccc2C1=O (configuration not stated) | -15.5% (inactive) | –
O=C(COC(=O)c1ccccc1C(=O)N1CCN(c2ccccc2)CC1)NCc1ccccc1 | -14.8% (inactive) | –
COC(=O)c1ccc2c(c1)N(CC(=O)Nc1ccc(C)c(C)c1)C(=O)c1ccccc1S2 | -15.5% (inactive) | –
CN(CCOc1ccccc1)C(=O)c1cc(-c2ccco2)nc2ccccc12 | – | 25.1 µM (active)
CCOc1ccc(CCNC(=O)CN(c2ccc(C)cc2)S(=O)(=O)N(C)C)cc1OCC | -20.3% (inactive) | –
CC(=O)N1CCc2cc(Br)cc(S(=O)(=O)CCC(=O)NCCc3ccc(Cl)cc3)c21 | -7.83% (inactive) | –
Cc1ccccc1NC(=O)c1ccc(COc2ccc3c(C)cc(=O)oc3c2)cc1 | 20.7% (inactive) | –
Cc1cc(O)c(C(=O)/C=C/c2c(F)c(F)c(F)c(F)c2F)c(=O)o1 | – | 35.5 µM (active)
Cc1nc(C)c(-c2nnc(-c3cccc(S(=O)(=O)N(C)C)c3)o2)cc1C(=O)NN | -1.81% (inactive) | –
Cc1ccc(C)c(NS(=O)(=O)c2ccc(OCC(=O)NCc3cccnc3)cc2)c1 | -6% (inactive) | –
CCc1ccc2nc3sc(C(=O)Nc4nnc(CC)s4)c(N)c3cc2c1 | – | 50.1 µM (active)
CCCCC12CN3CC(C)(CN(C1)C3c1ccc(O)c(OC)c1)C2=O (configuration not stated) | -16.3% (inactive) | –
COc1ccc(CCNC(=O)CSc2nc(-c3ccc(OC)c(OC)c3)ccc2C#N)cc1 | -16.6% (inactive) | –
CC(=O)c1ccc(N2CCN(c3nc4c(S(=O)(=O)c5ccccc5)nnn4c4ccc(Cl)cc34)CC2)cc1 | -14% (inactive) | –
Cc1ccc(S(=O)(=O)n2nc(C)c(S(=O)(=O)N3CCCCCC3)c2C)cc1 | -12.3% (inactive) | –
COc1ccc(-c2nn3c(=O)cc(CN4CCN(C(=O)c5ccc(OC)c(OC)c5)CC4)nc3s2)cc1 | -13.7% (inactive) | –
O=C(CS(=O)(=O)c1cccc2nsnc12)N1CCN(c2cccc(Cl)c2)CC1 | -10.8% (inactive) | –
CCOc1ccccc1NC(=O)COc1ccc(S(=O)(=O)N2CCCC2)cc1 | -8.27% (inactive) | –
CC(C)(C)NC(=O)CSc1nc(-c2ccc(F)cc2)cc(C(F)(F)F)n1 | -14.9% (inactive) | –

SMILES | activity change, negative = inhibition | Potency
CCc1nc2cccnc2n1-c1ccc(C(=O)O)cc1 | – | 20 µM (active)
CC1CCN(c2ccc(C(=O)Nc3nnc(C4CC4)s3)cc2[N+](=O)[O-])CC1 | -2.8% (inactive) | –
COc1cc(OC)cc(C(=O)Nc2nnc(SCC(=O)NCC3CCCO3)s2)c1 (configuration not stated) | -19.7% (inactive) | –
COc1cc(NS(=O)(=O)c2ccc(N/C=C(\C=O)c3nc4cc(Cl)ccc4o3)cc2)nc(OC)n1 | – | 31.6 µM (active)
CCOC(=O)c1c(NC(=O)CSc2nnc(CN3CCOCC3)n2C)sc2c1CCCC2 | -21.9% (inactive) | –
CCCCCCc1cc2cc(-c3nnc(-c4ccccc4)o3)c(=O)oc2cc1O | – | 39.8 µM (active)
COC(=O)c1sc(-c2ccc(C(C)(C)C)cc2)cc1NC(=O)/C=C/C(=O)O | – | 79.4 µM (active)
CCOc1ccc(-c2cc3nc(C4CCN(C(=O)OC(C)(C)C)CC4)c(C(=O)Nc4cccc(CC)c4)cn3n2)cc1 | -17.4% (inactive) | –
COc1ccc(-c2nc3c4ccccc4n(CC(=O)Nc4ccc(C(C)=O)cc4)c(=O)n3n2)cc1 | -3.59% (inactive) | –
CCCn1c(=O)c2[nH]c(-c3ccc(OCC(=O)NCCN)cc3)nc2n(CCC)c1=O | -4.39% [at 57.1 µM] (inactive) | –
CN1C(=O)/C(=C/c2ccco2)SC1=Nc1cccc(C(=O)O)c1 | – | 35.5 µM (active)
COc1ccc(C(=O)Nc2cccc(C(=O)OCc3cc(=O)n4c5c(sc4n3)CCCC5)c2)cc1 | -3.82% (inactive) | –
COc1ccc(CCNC(=O)Cn2c(=O)cc(C(F)(F)F)c3c(C)nn(C)c32)c(OC)c1 | -11.4% (inactive) | –
Cc1cc(=O)c2cc(C(=O)Nc3cccc(C)c3C)ccc2[nH]1 | -0.315% (inactive) | –
O=C(CN1c2ccccc2S(=O)(=O)c2ccccc21)Nc1cccc(C(F)(F)F)c1 | -11.6% (inactive) | –
CCOC(=O)c1c(NC(=O)/C(C#N)=C/c2ccccc2)sc2c1CCC2 | -5.92% (inactive) | –
O=C(CCS(=O)(=O)c1ccc(Br)cc1)NCCc1ccc(Cl)cc1 | – | 20 µM (active)
O=C(c1ccc(O)cc1)c1ccc(C(=O)O)c(C(=O)O)c1 | – | 39.8 µM (active)
Oc1c(Cl)cc(Cl)c(Cl)c1Cc1c(O)c(Cl)cc(Cl)c1Cl | – | 44.7 µM (active)
